Test results as given in the supplement of paper PMC10849652.
About 7,900 targets were measured; listed, in parts, are those with a hit and a random draw of the rest. About 0.6% of all pairs of compound and target were hits.

Assays:
Test in all cases: log2 fold change, soluble protein after heating vs DMSO (PISA); higher = thermal stabilisation; K562 cells, 10 uM, 30 min; active = over 0.2 and 3.5 SD of the protein, either way, in both replicates (recomputed)
erlotinib = compound: C#Cc1cccc(Nc2ncnc3cc(OCCOC)c(OCCOC)cc23)c1 [erlotinib]
In short: (§1)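 Quantification of soluble protein used TMTpro 16plex LC-MS/MS, with channel sums equalised. Samples were the supernatant after 21,000xg for 90 min of pooled aliquots from K562 cells (2×10^6 cells/mL) treated with 10 μM compound for 30 min, heated for 3 min over 48°C-58°C, and extracted in PBS with 0.5% NP-40 at 4°C. Values, from duplicates, describe thermal stability against control samples on a log2 fold-change scale.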

[1] = compound: C1=CC(=C(C=C1Cl)C2=NC3=NC=CN=C3C(=N2)NC4=CC=NC=C4)F
In short: as §1

[2] = compound: C1=CC(=CC=C1C2=NC3=C(N2)C=C(C=C3)C(=O)N)OC4=CC=C(C=C4)Cl
In short: as §1

[3] = compound: C1=CC2=NC=CN=C2C=C1/C=C/3\C(=O)NC(=O)S3
In short: as §1

[4] = compound: C1=CC=C(C=C1)C2=NC(=C(N2)C3=CC=NC=C3)C4=CC(=C(C=C4)Cl)O
In short: as §1

[5] = compound: C1CCN(C1)C(=O)NC2=CC=CC(=C2)NC3=NC=C(C(=N3)NCCC4=CN=CN4)Br
In short: as §1

[6] = compound: C1CN(CCC1(CC2=CC=C(C=C2)Cl)N)C3=NC=NC4=C3C=CN4
In short: as §1

ibrutinib = compound: C=CC(=O)N1CCC[C@@H](n2nc(-c3ccc(Oc4ccccc4)cc3)c3c(N)ncnc32)C1 [ibrutinib]
In short: as §1

ralimetinib = compound: CC(C)(C)Cn1c(N)nc2ccc(-c3[nH]c(C(C)(C)C)nc3-c3ccc(F)cc3)nc21 [ralimetinib]
In short: as §1

[7] = compound: CC(C)(O)CC(=O)NCCn1ccc2ncnc(Nc3ccc(Oc4cccc(C(F)(F)F)c4)c(Cl)c3)c21
In short: as §1

[8] = compound: CC(C)C1=C2N=C(C=C(N2N=C1)NCC3=CC=CC=C3)NCCCCCCN
In short: as §1

[9] = compound: CC(C)C[C@@H](C=O)NC(=O)[C@H](CC(C)C)NC(=O)[C@H](CC(C)C)NC(=O)OCc1ccccc1
In short: as §1

[10] = compound: CC1=C(C(CC(=O)N1)C2=CC=C(C=C2)C(F)(F)F)C(=O)NC3=C(C=C4C(=C3)C=NN4)F
In short: as §1

[11] = compound: CC1=C(C2=C(C=C1)C(=O)C3=CC=CC=C3N2CCCN)C
In short: as §1

IRAK-1-4 Inhibitor I = compound: C1COCCN1CCN2C3=CC=CC=C3N=C2NC(=O)C4=CC(=CC=C4)[N+](=O)[O-] [IRAK-1-4 Inhibitor I]
In short: as §1

pinometostat = compound: CC(C)N(C[C@H]1O[C@@H](n2cnc3c(N)ncnc32)[C@H](O)[C@@H]1O)[C@H]1C[C@@H](CCc2nc3cc(C(C)(C)C)ccc3[nH]2)C1 [pinometostat]
In short: as §1

[12] = compound: C/C(=N\NC(=O)C1=CC(=CC=C1)S(=O)(=O)N2CCOCC2)/C3=C(C=CC(=C3)Cl)O
In short: as §1

[13] = compound: C1=CC2=C(C=CC(=C2)/C=C\3/C(=O)NC(=NCC4=CC=CS4)S3)N=C1
In short: as §1

[14] = compound: C1=CC=C2C(=C1)C3=NNC4=CC=CC(=C43)C2=O
In short: as §1

[15] = compound: CC(=O)c1cnc2ccc(-c3cc(Cl)c(O)c(Cl)c3)nc2c1N[C@H]1CC[C@H](CN(C)C)CC1
In short: as §1

Measured: log2 fold change

MOB2 isoform 3 (UniProt Q70IA6)
inactive: erlotinib 0.029 | [1] -0.077 | [2] -0.001 | [3] 0.06 | [4] 0.025 | [5] 0.135 | [6] -0.22 | ibrutinib -0.061 | ralimetinib 0.039 | [7] -0.15 | [8] -0.01 | [9] -0.021 | [10] -0.037 | [11] 0.106

MYLK (UniProt Q15746)
inactive: erlotinib 0.25 | [2] -0.146 | [3] -0.005 | [4] 0.291 | [5] 0.008 | [6] -0.066 | IRAK-1-4 Inhibitor I -0.051 | ibrutinib -0.101 | ralimetinib 0.524 | [8] -0.207 | [9] -0.181 | pinometostat -0.051 | [10] -0.269 | [11] -0.136

MITF (UniProt O75030)
Chain of UniProt O75030 (O75030 whole entry, looked up): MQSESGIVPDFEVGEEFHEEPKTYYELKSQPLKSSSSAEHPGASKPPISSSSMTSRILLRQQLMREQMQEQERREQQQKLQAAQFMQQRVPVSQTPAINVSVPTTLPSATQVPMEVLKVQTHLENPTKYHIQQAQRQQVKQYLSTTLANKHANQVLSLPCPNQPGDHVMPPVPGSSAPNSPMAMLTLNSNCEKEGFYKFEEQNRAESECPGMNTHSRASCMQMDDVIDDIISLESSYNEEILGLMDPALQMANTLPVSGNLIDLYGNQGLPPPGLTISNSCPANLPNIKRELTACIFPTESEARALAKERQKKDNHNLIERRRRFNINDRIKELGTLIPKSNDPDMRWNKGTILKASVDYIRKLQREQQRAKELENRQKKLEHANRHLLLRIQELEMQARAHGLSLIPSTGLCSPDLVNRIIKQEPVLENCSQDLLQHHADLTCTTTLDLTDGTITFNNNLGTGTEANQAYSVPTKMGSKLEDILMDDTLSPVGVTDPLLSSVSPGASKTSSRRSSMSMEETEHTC
active: [8] -0.581
inactive: erlotinib -0.021 | [12] -0.015 | [2] 0.041 | [13] -0.011 | [14] 0.047 | IRAK-1-4 Inhibitor I 0.166 | [15] -0.212 | pinometostat 0.074 | [10] 0.158

MRM2 (UniProt Q9UI43)
inactive: erlotinib 0.023 | [12] 0.182 | [2] 0.031 | [13] 0.185 | [14] 0.121 | [5] -0.017 | [6] -0.002 | [15] -0.119 | [8] -0.075 | [10] 0.057 | [11] 0.104

NOLC1 isoform 3 (UniProt Q14978)
inactive: erlotinib 0.002 | [2] 0.183 | [8] 0.151

NA (UniProt J3KR12)
inactive: [1] -0.073 | [3] 0.254 | [4] 0.075 | IRAK-1-4 Inhibitor I -0.191 | ibrutinib -0.159 | ralimetinib 0.011 | [7] -0.1 | [9] 0.017 | pinometostat 0.053 | [10] 0.046

MSANTD2 (UniProt Q6P1R3)
inactive: [1] 0.012 | [5] -0.081 | [6] -0.052 | [7] 0.047 | [11] 0.012

NUDT7 (UniProt P0C024)
inactive: erlotinib -0.246 | [1] -0.282 | [2] 0.148 | [3] -0.066 | [4] -0.118 | [5] 0.158 | [6] -0.024 | IRAK-1-4 Inhibitor I -0.02 | ibrutinib 0.205 | ralimetinib -0.52 | [7] -0.467 | [8] 0 | [9] 0.207 | pinometostat -0.231 | [10] 0.129 | [11] 0.039

NAP1L1 (UniProt B7Z9C2)
inactive: erlotinib 1.01 | [12] 0.122 | [2] -0.051 | [13] 0.156 | [3] 0.175 | [14] -0.178 | IRAK-1-4 Inhibitor I -0.147 | ibrutinib -0.04 | [15] -0.058 | [8] 0.359 | pinometostat -0.052 | [10] 0.111

NKTR (UniProt P30414)
Chain of UniProt P30414 (P30414 whole entry, looked up): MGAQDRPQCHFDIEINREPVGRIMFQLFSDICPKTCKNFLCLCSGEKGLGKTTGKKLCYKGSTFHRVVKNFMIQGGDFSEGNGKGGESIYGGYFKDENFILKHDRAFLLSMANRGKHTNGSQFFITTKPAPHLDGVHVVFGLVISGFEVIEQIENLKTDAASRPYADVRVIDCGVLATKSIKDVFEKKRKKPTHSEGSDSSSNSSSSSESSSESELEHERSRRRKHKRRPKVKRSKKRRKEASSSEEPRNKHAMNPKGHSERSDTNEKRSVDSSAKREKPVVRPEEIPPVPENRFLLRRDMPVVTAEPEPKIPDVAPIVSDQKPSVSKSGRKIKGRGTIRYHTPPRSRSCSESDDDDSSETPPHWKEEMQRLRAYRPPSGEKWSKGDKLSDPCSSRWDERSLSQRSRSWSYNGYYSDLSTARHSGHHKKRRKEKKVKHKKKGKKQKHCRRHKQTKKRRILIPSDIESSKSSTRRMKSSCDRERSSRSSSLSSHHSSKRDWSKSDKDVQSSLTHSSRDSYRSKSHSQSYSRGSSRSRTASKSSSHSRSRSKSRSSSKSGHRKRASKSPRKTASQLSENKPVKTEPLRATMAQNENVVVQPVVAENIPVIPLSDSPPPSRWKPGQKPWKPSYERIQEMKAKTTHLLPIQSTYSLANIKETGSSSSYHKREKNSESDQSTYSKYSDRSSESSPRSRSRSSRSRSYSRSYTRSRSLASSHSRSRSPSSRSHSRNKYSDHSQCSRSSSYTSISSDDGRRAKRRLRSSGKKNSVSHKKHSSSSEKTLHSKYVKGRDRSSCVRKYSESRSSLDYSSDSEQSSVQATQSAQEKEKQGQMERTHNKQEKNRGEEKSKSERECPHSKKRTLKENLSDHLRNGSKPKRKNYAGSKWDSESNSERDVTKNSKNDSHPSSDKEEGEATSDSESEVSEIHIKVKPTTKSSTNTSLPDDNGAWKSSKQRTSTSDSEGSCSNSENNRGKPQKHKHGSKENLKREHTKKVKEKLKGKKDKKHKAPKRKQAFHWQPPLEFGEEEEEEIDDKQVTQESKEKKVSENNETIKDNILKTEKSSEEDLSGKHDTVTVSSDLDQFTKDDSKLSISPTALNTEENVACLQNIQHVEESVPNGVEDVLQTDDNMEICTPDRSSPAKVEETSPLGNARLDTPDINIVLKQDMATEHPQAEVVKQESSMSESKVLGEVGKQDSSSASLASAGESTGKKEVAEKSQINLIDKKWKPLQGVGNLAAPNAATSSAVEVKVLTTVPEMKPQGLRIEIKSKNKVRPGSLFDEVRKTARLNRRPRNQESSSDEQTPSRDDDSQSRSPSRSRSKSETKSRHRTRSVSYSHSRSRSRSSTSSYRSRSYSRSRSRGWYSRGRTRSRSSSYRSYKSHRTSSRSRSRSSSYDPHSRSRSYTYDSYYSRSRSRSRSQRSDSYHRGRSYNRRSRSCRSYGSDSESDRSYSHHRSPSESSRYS
inactive: erlotinib 0.597 | [2] 0.028 | [3] -0.149 | ibrutinib -0.191 | [8] 0.084

OVCA2 (UniProt Q8WZ82)
inactive: [12] 0.23 | [13] 0.108 | [3] 0.268 | [4] -0.044 | [14] -0.131 | IRAK-1-4 Inhibitor I -0.087 | ibrutinib 0.023 | [15] -0.019 | ralimetinib -0.1 | [9] 0.095 | pinometostat 0.021 | [10] 0.044

NA, A0A494C071
Chain of NA, A0A494C071 (A0A494C071 whole entry, looked up): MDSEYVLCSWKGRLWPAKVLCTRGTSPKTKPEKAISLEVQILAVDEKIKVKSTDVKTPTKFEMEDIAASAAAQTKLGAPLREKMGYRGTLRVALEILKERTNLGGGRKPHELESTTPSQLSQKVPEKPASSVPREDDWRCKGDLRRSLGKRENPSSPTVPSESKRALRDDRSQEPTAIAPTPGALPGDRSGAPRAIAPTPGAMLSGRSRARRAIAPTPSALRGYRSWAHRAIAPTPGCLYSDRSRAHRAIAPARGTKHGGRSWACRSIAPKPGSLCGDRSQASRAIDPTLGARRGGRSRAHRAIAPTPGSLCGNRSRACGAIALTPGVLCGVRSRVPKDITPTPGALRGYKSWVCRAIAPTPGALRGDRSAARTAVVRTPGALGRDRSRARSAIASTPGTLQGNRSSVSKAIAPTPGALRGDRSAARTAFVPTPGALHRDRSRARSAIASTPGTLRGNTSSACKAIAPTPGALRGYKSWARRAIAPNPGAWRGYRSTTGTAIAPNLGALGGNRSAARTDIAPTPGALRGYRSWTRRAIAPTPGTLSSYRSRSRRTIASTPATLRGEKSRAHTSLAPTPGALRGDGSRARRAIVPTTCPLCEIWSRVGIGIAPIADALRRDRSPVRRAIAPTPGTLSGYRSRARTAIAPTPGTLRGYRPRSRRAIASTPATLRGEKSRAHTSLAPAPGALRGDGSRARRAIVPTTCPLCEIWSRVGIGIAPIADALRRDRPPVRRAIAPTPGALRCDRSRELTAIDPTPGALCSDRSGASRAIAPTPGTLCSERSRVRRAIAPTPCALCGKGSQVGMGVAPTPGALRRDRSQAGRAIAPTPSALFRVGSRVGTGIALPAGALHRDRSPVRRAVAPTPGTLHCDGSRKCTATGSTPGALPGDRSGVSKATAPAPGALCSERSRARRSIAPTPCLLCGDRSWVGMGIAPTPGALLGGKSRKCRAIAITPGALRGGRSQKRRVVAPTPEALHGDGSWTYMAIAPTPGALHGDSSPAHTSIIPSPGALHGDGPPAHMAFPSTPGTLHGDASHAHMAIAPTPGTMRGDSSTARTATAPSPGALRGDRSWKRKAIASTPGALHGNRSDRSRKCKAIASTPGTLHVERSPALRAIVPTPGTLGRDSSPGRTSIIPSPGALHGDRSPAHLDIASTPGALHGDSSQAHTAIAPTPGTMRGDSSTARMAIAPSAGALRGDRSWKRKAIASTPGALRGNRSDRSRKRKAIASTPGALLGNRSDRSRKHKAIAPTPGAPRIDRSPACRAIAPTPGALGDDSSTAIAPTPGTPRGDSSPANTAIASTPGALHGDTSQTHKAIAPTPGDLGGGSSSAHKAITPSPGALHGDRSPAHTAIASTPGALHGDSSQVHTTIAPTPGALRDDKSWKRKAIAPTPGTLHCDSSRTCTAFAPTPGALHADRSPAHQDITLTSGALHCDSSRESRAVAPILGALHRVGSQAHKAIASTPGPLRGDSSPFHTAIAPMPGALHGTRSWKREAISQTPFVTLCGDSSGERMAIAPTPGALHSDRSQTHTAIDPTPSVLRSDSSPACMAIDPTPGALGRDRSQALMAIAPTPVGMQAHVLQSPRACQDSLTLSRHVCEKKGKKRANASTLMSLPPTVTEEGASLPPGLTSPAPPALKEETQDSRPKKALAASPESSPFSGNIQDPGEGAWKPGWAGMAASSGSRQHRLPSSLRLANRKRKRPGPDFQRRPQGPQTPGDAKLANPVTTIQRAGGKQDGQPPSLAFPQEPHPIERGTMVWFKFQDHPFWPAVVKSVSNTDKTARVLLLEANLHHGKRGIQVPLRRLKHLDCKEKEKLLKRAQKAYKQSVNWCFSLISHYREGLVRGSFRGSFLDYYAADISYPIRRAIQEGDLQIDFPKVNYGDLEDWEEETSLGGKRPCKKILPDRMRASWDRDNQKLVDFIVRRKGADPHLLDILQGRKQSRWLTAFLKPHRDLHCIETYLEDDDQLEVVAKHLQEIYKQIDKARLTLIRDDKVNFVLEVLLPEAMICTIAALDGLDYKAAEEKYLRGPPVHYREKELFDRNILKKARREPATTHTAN
inactive: [12] 0 | [1] 0.197 | [13] -0.005 | [3] 0.079 | [14] -0.018 | [5] 0.136 | [6] 0.114 | IRAK-1-4 Inhibitor I -0.011 | ibrutinib -0.1 | [15] -0.038 | [7] 0.03 | pinometostat -0.034 | [10] 0.013 | [11] -0.141

NPC1L1 (UniProt Q9UHC9)
inactive: [12] 0.006 | [13] 0.073 | [3] 0.143 | [14] -0.02 | [5] 0 | [6] -0.033 | IRAK-1-4 Inhibitor I 0.014 | ibrutinib 0.047 | [15] -0.008 | pinometostat -0.136 | [10] -0.614 | [11] 0.085

NIPSNAP3B (UniProt Q9BS92)
inactive: erlotinib -0.061 | [12] -0.014 | [2] -0.071 | [13] -0.159 | [3] 0.031 | [14] 0.007 | [5] 0.008 | [6] 0.051 | IRAK-1-4 Inhibitor I 0.048 | ibrutinib 0.082 | [15] 0.026 | [8] 0.045 | pinometostat 0.056 | [10] 0.07 | [11] 0.049

MT-ND2 (UniProt P03891)
inactive: erlotinib -0.067 | [12] -0.063 | [2] 0.062 | [13] -0.108 | [3] 0.104 | [4] 0.116 | [14] 0.044 | [5] -0.016 | [6] -0.093 | IRAK-1-4 Inhibitor I -0.021 | ibrutinib -0.042 | [15] -0.171 | ralimetinib -0.119 | [8] -0.221 | [9] -0.089 | pinometostat -0.075 | [10] -0.076 | [11] 0.113

MYH16 (UniProt Q9H6N6)
inactive: erlotinib -0.044 | [12] 0.102 | [2] 0.049 | [13] -0.21 | [3] 0.284 | [14] 0.044 | [5] -0.089 | [6] -0.082 | IRAK-1-4 Inhibitor I -0.177 | ibrutinib -0.02 | [15] 0.045 | [8] 0.026 | pinometostat -0.019 | [10] -0.024
active: [11] 0.805

P4HA2 (UniProt O15460)
active: [1] -0.548
inactive: erlotinib -0.075 | [2] 0.034 | [3] -0.025 | [4] -0.02 | [5] -0.016 | [6] -0.035 | IRAK-1-4 Inhibitor I -0.072 | ibrutinib 0.168 | ralimetinib 0.038 | [7] 0.045 | [8] -0.017 | [9] 0.062 | pinometostat 0.06 | [10] 0.039 | [11] 0

MLH1 (UniProt P40692)
inactive: [12] 0.027 | [1] 0.077 | [13] -0.038 | [3] 0.096 | [14] 0.053 | [5] -0.165 | [6] 0.039 | ibrutinib -0.018 | [15] -0.112 | [7] -0.347 | [11] 0.008

MTHFD1, A0A384N5Y3
Chain of MTHFD1, A0A384N5Y3 (A0A384N5Y3 whole entry, looked up): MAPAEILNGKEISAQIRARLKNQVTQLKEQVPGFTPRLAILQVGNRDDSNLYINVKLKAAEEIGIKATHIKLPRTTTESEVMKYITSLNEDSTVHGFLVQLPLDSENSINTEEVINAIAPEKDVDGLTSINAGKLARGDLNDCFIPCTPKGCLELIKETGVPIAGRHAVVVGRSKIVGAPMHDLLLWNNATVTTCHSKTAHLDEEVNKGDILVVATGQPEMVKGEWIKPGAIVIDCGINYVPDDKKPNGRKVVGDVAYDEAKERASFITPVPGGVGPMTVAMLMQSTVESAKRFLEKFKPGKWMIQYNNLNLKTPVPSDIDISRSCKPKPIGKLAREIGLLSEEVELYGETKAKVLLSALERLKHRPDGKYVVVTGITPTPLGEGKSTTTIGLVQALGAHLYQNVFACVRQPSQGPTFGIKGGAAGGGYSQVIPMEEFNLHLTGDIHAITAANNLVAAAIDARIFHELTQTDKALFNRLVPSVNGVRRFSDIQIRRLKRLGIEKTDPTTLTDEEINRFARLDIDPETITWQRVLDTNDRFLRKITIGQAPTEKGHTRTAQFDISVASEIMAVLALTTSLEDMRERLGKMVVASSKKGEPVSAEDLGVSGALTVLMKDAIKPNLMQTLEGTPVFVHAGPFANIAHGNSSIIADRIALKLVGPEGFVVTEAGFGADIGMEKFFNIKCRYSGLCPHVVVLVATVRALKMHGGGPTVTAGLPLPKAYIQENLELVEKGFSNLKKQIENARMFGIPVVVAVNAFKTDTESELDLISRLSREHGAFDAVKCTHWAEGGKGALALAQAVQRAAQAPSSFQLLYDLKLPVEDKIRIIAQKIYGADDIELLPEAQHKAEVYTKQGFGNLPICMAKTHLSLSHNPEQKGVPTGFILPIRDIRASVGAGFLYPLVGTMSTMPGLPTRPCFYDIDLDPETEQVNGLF
inactive: [12] 0.056 | [1] 0.081 | [13] 0.146 | [3] -0.06 | [4] 0.036 | [14] 0.01 | [5] -0.004 | [6] 0.033 | ibrutinib 0.002 | [15] -0.085 | ralimetinib 0 | [7] -0.034 | [9] -0.008 | [10] -0.024 | [11] 0.049

NUDT6 (UniProt P53370)
inactive: erlotinib -0.022 | [1] 0.155 | [2] 0.103 | [4] -0.12 | [5] 0.121 | [6] 0.35 | IRAK-1-4 Inhibitor I -0.143 | ralimetinib 0.183 | [7] -0.106 | [8] -0.033 | [9] 0.035 | pinometostat 0.071 | [10] -0.161 | [11] 0.283

NCBP2AS2 (UniProt Q69YL0)
Chain of UniProt Q69YL0 (Q69YL0 whole entry, looked up): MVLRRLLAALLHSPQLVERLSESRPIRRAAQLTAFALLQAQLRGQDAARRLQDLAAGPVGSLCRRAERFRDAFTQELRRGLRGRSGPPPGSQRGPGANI
inactive: erlotinib 0.033 | [12] 0.104 | [2] 0.054 | [13] 0 | [3] 0.106 | [4] -0.029 | [14] 0.148 | [5] 0.048 | [6] 0.113 | ibrutinib 0.07 | [15] 0.21 | ralimetinib -0.01 | [9] 0.026 | [10] 0.089 | [11] -0.008
active: [8] -0.869

OXR1 isoform 2 (UniProt Q8N573)
inactive: [12] 0.137 | [1] -0.362 | [13] -0.034 | [4] -0.056 | [14] 0.068 | [5] 0.02 | [6] -0.022 | IRAK-1-4 Inhibitor I -0.044 | [15] -0.123 | ralimetinib -0.088 | [7] -0.118 | [9] 0.119 | pinometostat 0.066 | [10] -0.028 | [11] 0.031

NOS1AP (UniProt O75052)
inactive: erlotinib 0.134 | [1] 0.517 | [2] -0.006 | [3] -0.02 | [4] -0.248 | [5] -0.208 | ibrutinib -0.061 | ralimetinib 0.07 | [7] -0.073 | [8] -0.026 | [11] 0.154
active: [6] 1.09 | [9] 1.38

OAF (UniProt Q86UD1)
inactive: erlotinib -0.115 | [2] 0.05 | [4] -0.174 | ralimetinib -0.041 | [8] 0.009 | [9] -0.013
